Some test systems named below: CDC2L2; CDK2; CDK3; CDK4-cyclinD1; CDK4-cyclinD3; CDK4; CDK5; CDK7.
What all share (details): concentration: 1 μM, replicates: in singlicate; n = 1
The next test concerns T1, CDC2L5.
T1 construct: gene CDK13

In a further test the test system is T2, CDK11.
T2 construct: gene CDK19

The structures appear in SMILES notation.
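Note: KINOMEscan kinase panel screen.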

For the compound `CNc1nccc(-c2ccc3c(N)n[nH]c3c2)n1` [GSK2206003], the “%Inh” value in the test on CDC2L2 was found to be 17%; with CDC2L5 it was 0%; in the test on CDK11, 0%; in the test on CDK2, 23%; with CDK3, 19%; in the test with CDK4-cyclinD1, 7%. Further, the “%Inh” value with CDK4-cyclinD3 turned out to be 0%; in the test on CDK4, 31%; in the test on CDK5 it was 0%; in the test on CDK7, 23%.

Consider `Fc1cc(Cl)ccc1Nc1ccnc2cc(-c3ccc(CN4CCSCC4)o3)ccc12` [GW560106], for which the “%Inh” value turned out to be 0% in the test on CDC2L2; 0% with CDC2L5; 1% in the test with CDK11; 0% with CDK2; 0% with CDK3; 35% in the test with CDK4-cyclinD1. Also, the “%Inh” value in the test on CDK4-cyclinD3 was 0%; with CDK4, 53%; in the test with CDK5, 0%; in the test with CDK7 it was 0%.

Take `CN(c1ccc2c(c1)nc(NCc1ccccc1)n2C)c1ccnc(Nc2ccc(CS(C)(=O)=O)cc2)n1.Cl` [GW811603]: the “%Inh” value turned out to be 80% in the test with CDC2L2; 49% in the test with CDC2L5; 24% in the test on CDK11; 0% in the test on CDK2; 0% in the test with CDK3; 35% with CDK4-cyclinD1. Moreover, the “%Inh” value is 0% in the test on CDK4-cyclinD3, 34% in the test on CDK4, 0% with CDK5 and 20% in the test with CDK7.

`Fc1cc(Cl)ccc1Nc1ccnc2cc(-c3ccc(CN4CCOCC4)o3)ccc12` [GW560109]: the “%Inh” value in the test with CDC2L2 is given as 0%; in the test with CDC2L5, 0%; with CDK11, 0%; in the test on CDK2 it was 0%; in the test with CDK3, 18%; in the test on CDK4-cyclinD1 it was 0%. The “%Inh” value with CDK4-cyclinD3, in the test with CDK4, in the test on CDK5 and with CDK7 was 0% throughout.

With `CSc1ccc(NC2=C(c3ccc(Cl)cc3)C(=O)NC2=O)cc1` [SB-317658], the “%Inh” value with CDC2L2 came to 2%; in the test on CDC2L5, 0%; in the test on CDK11, 0%; with CDK2, 6%; in the test on CDK3, 18%; in the test on CDK4-cyclinD1, 0%. The “%Inh” value in the test on CDK4-cyclinD3 worked out at 0%; in the test with CDK4 it was 12%; with CDK5, 28%; in the test with CDK7, 36%.

As to `CCNC(=O)/C=C/c1n[nH]c2cc(Sc3ccccc3C(=O)NC)ccc12`, the “%Inh” value with CDC2L2 came out at 0%; with CDC2L5, 9%; in the test with CDK11, 10%; with CDK2, 0%; with CDK3, 39%; in the test on CDK4-cyclinD1, 0%. Further, the “%Inh” value in the test with CDK4-cyclinD3 was 0%; in the test on CDK4, 1%; in the test with CDK5, 41%; with CDK7, 23%.

`Nc1ncc(-c2ccc3nccc(-c4ccncc4)c3c2)cc1S(=O)(=O)N1CCCCC1` [GSK1693850]: the “%Inh” value amounted to 21% in the test with CDC2L2; 0% in the test with CDC2L5; 73% in the test with CDK11; 0% with CDK2; 7% with CDK3; 9% with CDK4-cyclinD1. Also, the “%Inh” value in the test with CDK4-cyclinD3 is 13%; in the test on CDK4, 0%; with CDK5, 0%; in the test with CDK7, 80%.

In the case of `COc1cccc2c(-c3ccncc3)c(-c3ccc(F)cc3)nn12` [GW468513], the “%Inh” value turned out to be 4% in the test on CDC2L2; 0% with CDC2L5; 8% in the test with CDK11; 4% in the test with CDK2; 6% with CDK3; 27% in the test with CDK4-cyclinD1. Further, the “%Inh” value in the test on CDK4-cyclinD3, in the test with CDK4, in the test with CDK5 and with CDK7 was 0% each time.

Turning to `Cc1ccc(O)cc1Nc1ccnc2cc(-c3ccc(CN4CCCCC4)o3)ccc12` [GW557777], the “%Inh” value worked out at 4% with CDC2L2; 0% with CDC2L5; 7% with CDK11; 0% with CDK2; 8% in the test with CDK3; 0% in the test with CDK4-cyclinD1. Also, the “%Inh” value came out at 7% with CDK4-cyclinD3, 0% in the test on CDK4, 0% with CDK5 and 0% in the test with CDK7.

`O=C(Nc1n[nH]c2nc(-c3cccc(O)c3)ccc12)C1CC1` [SB-711805]: the “%Inh” value amounted to 0% with CDC2L2; 46% with CDC2L5; 0% with CDK11; 38% in the test with CDK2; 49% in the test on CDK3; 20% in the test on CDK4-cyclinD1. Besides, the “%Inh” value came out at 25% in the test on CDK4-cyclinD3, 15% in the test with CDK4, 0% in the test with CDK5 and 23% with CDK7.

For `Nc1cccc(-c2ccc3c(N)n[nH]c3c2)c1` [GSK2193613], the “%Inh” value came out at 16% in the test on CDC2L2; 0% with CDC2L5; 8% with CDK11; 1% in the test with CDK2; 0% in the test with CDK3; 13% in the test with CDK4-cyclinD1. In addition, the “%Inh” value in the test with CDK4-cyclinD3 is on record as 0%; in the test on CDK4, 0%; in the test on CDK5, 0%; in the test on CDK7, 15%.

Turning to `Cc1ccc(O)cc1Nc1ccnc2ccc(C(C)(C)C)cc12` [GW856805], the “%Inh” value in the test on CDC2L2 was determined as 15%; with CDC2L5, 36%; with CDK11, 21%; in the test on CDK2, 7%; in the test with CDK3, 0%; with CDK4-cyclinD1, 12%. Besides, the “%Inh” value in the test with CDK4-cyclinD3 is recorded as 24%; in the test on CDK4, 25%; in the test on CDK5, 0%; with CDK7, 42%.

For `COc1cc(Nc2nccc(N3CCC(NS(=O)(=O)c4ccc(NC(C)=O)cc4)CC3)n2)cc(OC)c1OC` [GSK1379825], the “%Inh” value is reported as 0% in the test on CDC2L2; 0% in the test with CDC2L5; 0% in the test with CDK11; 0% in the test with CDK2; 7% in the test with CDK3; 16% with CDK4-cyclinD1. Further, the “%Inh” value with CDK4-cyclinD3, with CDK4, with CDK5 and with CDK7 was 0% throughout.

With `COc1cccc(CC(=O)N2CCc3cc(-c4cn(C)c5ncnc(N)c45)ccc32)c1` [GSK2608899], the “%Inh” value in the test with CDC2L2 amounted to 8%; with CDC2L5 it was 0%; in the test with CDK11, 98.4%; with CDK2, 18%; in the test on CDK3, 12%; with CDK4-cyclinD1, 0%. Moreover, the “%Inh” value in the test on CDK4-cyclinD3 is recorded as 0%; with CDK4, 25%; in the test on CDK5, 6%; in the test on CDK7, 4%.

The record behind these values is article PMC5540273 (PLoS ONE, 2017).
